TRPML1 blocker = blocks the human TRPML1 channel. Q9GZU1. TRPML1-inducible cells, Ca2+ dye fluorescence, FDSS; stronger effect = lower value; inhibition of EC80 agonist-evoked calcium signal. activity change, negative = inhibition, % (no concentration beside the values). 390,000 tested, 0.02% active; in the data active = activity change below about -50%; inconclusive = between about -30% and that limit;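 note: stimulus is agonist 54-4 at its EC80 concentration; % is set by controls: 0 for no effect and ±100 for the full control effect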
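Tet-induced TRPML1-DL cells loaded with Ca8 no-wash calcium dye were read kinetically on FDSS. Compound addition was followed by EC80 agonist 54-4 (4 uM final); inhibition was read over 110 s.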
TRPV1 PAM = enhances activation of the human vanilloid receptor TRPV1; 320,000 tested, 0.02% active; potentiation, % at 8.33 µM; TRPV1-expressing cells, Fluo-8 calcium influx, capsaicin EC20 potentiation; AID 540277; in the data active = potentiation above about 80%; inconclusive = between about 30% and that limit; note: 0% is about no effect
Target sequence (Q8NER1 whole entry, looked up): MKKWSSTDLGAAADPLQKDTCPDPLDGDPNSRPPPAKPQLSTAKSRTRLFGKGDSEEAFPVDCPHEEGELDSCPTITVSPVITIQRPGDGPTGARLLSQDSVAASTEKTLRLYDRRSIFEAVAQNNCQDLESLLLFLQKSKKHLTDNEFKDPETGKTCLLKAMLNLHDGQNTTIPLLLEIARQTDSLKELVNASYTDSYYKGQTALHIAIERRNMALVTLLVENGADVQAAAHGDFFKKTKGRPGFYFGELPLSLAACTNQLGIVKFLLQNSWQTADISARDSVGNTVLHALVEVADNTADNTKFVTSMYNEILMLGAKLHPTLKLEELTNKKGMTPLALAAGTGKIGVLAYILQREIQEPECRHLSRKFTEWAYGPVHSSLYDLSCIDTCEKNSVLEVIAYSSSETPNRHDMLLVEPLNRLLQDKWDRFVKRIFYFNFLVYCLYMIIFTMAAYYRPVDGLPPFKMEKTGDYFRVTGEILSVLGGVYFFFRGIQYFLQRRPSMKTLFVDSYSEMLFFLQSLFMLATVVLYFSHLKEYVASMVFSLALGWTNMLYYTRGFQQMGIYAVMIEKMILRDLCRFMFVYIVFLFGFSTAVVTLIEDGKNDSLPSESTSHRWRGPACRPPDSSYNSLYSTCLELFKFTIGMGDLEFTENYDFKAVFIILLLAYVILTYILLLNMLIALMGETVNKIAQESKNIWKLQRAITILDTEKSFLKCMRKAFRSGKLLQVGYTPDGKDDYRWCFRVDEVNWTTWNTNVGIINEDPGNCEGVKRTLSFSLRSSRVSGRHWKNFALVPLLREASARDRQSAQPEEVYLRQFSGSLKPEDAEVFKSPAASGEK
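TRPV1-expressing cells were cultured overnight at 35.5C and loaded with Fluo-8 calcium dye for 40 to 90 min at room temperature. After a 10 s baseline, compound was added and calcium influx was read kinetically for 3 min (ex 480/em 520 nm).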
TRPV1 ag = activates the human vanilloid receptor TRPV1. Q8NER1. TRPV1-expressing cells, Fluo-8 calcium influx, agonist mode. activation, % at 8.33 µM. 320,000 tested, 0.19% active; in the data active = activation above about 80%; inconclusive = between about 30% and that limit; note: 0% is about no effect
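TRPV1-expressing cells were cultured overnight at 35.5C and loaded with Fluo-8 calcium dye for 40 to 90 min at room temperature. After a 10 s baseline, compound was added and calcium influx was read kinetically for 3 min (ex 480/em 520 nm).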
LDHA block = inhibitors of human lactate dehydrogenase A; activity change, % (values are at about 110 or 230 µM); AID 1347041; 480,000 tested, 0.15% active; purified LDHA, NADH/diaphorase-resazurin fluorescence; stronger effect = lower value; in the data active = activity change below about -30%; inconclusive = mostly about -25% to -30%;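 note: plate controls were DMSO wells for no effect and wells without enzyme for full effect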
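Resorufin fluorescence (ex540/em590), read at 0 and 20 min after diaphorase/resazurin addition, reports the NADH left after a 5 min room-temperature reaction of 2 nM human LDH5 with 0.06 mM NADH and 0.2 mM pyruvate.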
TRPML1 agonist = activates the human TRPML1 channel | TRPML1-expressing cells, Ca2+ dye fluorescence, FDSS | activation, % (no concentration beside the values) | Q9GZU1 | 410,000 tested, 0.12% active | AID 624414; in the data active = activation above about 50%; inconclusive = mostly about 30% to 49%; note: 0% is about no effect
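Kinetic FDSS Ca2+ read in Tet-induced TRPML1-DL cells (ABD Ca8 dye plus quencher, 45-90 min RT loading): baseline, then compound, then 110 s agonist window; EC80 agonist 54-4 at 4uM final added afterwards for a 110 s antagonist window.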
Active calls of the source: *. Rows were chosen to be rich in hits. Some 0.41% of all compounds tested hit in one or more screens of this group.

How did N#CCC(=O)N/N=C/c1ccc(Sc2nc3ccccc3s2)o1 do in these assays?
TRPML1 blocker: -4; TRPV1 PAM: 3; TRPV1 ag: -1; LDHA block: -48*; TRPML1 agonist: 0

What do the screens show for `Cc1ccc(NC(=O)c2ccc(S(=O)(=O)N3CCCC3)cc2)nc1`?
TRPML1 blocker: 0; TRPV1 PAM: 5; TRPV1 ag: 86*; LDHA block: -4; TRPML1 agonist: -1

What do the screens show for `CCN1/C(=C/C=C/c2oc3ccc4ccccc4c3[n+]2CC)Oc2ccc3ccccc3c21`?
TRPML1 blocker: 1; TRPV1 PAM: 3; TRPV1 ag: 25; LDHA block: 10; TRPML1 agonist: 63*

How did COc1ccc(CN2CCN(Cc3ccc4ccccc4c3)CC2)cc1OC do in these assays?
TRPML1 blocker: 34; TRPV1 PAM: -5; TRPV1 ag: 7; LDHA block: -34*; TRPML1 agonist: -1

What do the screens show for `CCC(=O)Nc1cc(C)ccc1NC(=O)c1cccs1`?
LDHA block: -31*

What do the screens show for `COc1cccc(C(CNC(=O)CCc2nnc(-c3ccsc3)o2)N(C)C)c1` (stereo not drawn)?
LDHA block: -2

How did CCOC(=O)C1CCC(CNC(=O)Nc2c(NC3CCCCC3)c3ccccc3oc2=O)CC1 (stereo not drawn) do in these assays?
LDHA block: 8

Results for COc1ccc(NS(=O)(=O)c2ccc(OC)c(OC)c2)cc1OC ?
TRPML1 blocker: -1; TRPV1 PAM: -11; TRPV1 ag: 0; LDHA block: -7; TRPML1 agonist: -1

How did C=CCNCCOCCOc1ccccc1-c1ccccc1 do in these assays?
TRPML1 blocker: -2; TRPV1 PAM: -21; TRPV1 ag: 7; LDHA block: -30*; TRPML1 agonist: 0

How did CCOc1ccc(OCCOCCNCCOC)cc1 do in these assays?
TRPML1 blocker: -25; TRPV1 PAM: 3; TRPV1 ag: 2; LDHA block: -4; TRPML1 agonist: 60*

How did O=S(=O)(NCCO)c1ccc2c(c1)Cc1cc(S(=O)(=O)NCCO)ccc1-2 do in these assays?
TRPML1 blocker: -4; TRPV1 PAM: 2; TRPV1 ag: 1; LDHA block: -4; TRPML1 agonist: 0

Results for COc1cccc(NC(=O)NCCc2ccc(Cl)cc2)c1 ?
TRPML1 blocker: 0; TRPV1 PAM: -8; TRPV1 ag: inconclusive; LDHA block: -1; TRPML1 agonist: 0

Results for COc1ccc(NC(=O)Cc2c(C)c3ccc(O)cc3oc2=O)cc1OC ?
LDHA block: 0

How did Cc1cc(C(C)(C)C)oc1C(=O)N(CC(=O)NC1CCCC1)Cc1ccccc1Cl do in these assays?
TRPML1 blocker: 14; TRPV1 PAM: -28; TRPV1 ag: inconclusive; LDHA block: -4; TRPML1 agonist: 5

How did N#CC1=C(N)OC2=C(CC/C2=C\c2ccccc2)C1c1ccccc1 (stereo not drawn) do in these assays?
TRPML1 blocker: -8; TRPV1 PAM: -7; TRPV1 ag: 3; LDHA block: 10; TRPML1 agonist: 55*

How did Cc1ccc(-c2nc3nc(C)cc(Nc4ccc(N(C)C)cc4)n3n2)cc1 do in these assays?
LDHA block: 3

What do the screens show for `O=C(O)C(c1c[nH]c2cc(OCc3ccccc3)ccc12)N1CCN(Cc2ccccc2)CC1` (stereo not drawn)?
LDHA block: -8

What do the screens show for `CCOC(=O)CSc1ncn(-c2nc(NC)nc(N(C)C)n2)n1`?
LDHA block: 7

What do the screens show for `CCOc1cc2c(cc1OCC)C(c1ccc(OC)cc1)N(c1ccccc1)C(=O)C2` (stereo not drawn)?
TRPML1 blocker: -7; TRPV1 PAM: -2; TRPV1 ag: 7; LDHA block: -4; TRPML1 agonist: 1

Results for O=C(COCc1nc2ccccc2c(=O)[nH]1)Nc1nc(-c2ccc3c(c2)CCC3)cs1 ?
LDHA block: -31*

What do the screens show for `COc1cccc(/C=N/n2c(SC)nnc2-c2ccccc2)c1O`?
TRPML1 blocker: 48; TRPV1 PAM: -17; TRPV1 ag: 89*; LDHA block: 20; TRPML1 agonist: 1

Results for CC(C)(C)OC(=O)N1CCC(c2c(C(=O)N3CCN(C4CCCCC4)CC3)cnn2-c2cccc(Cl)c2)CC1 ?
TRPML1 blocker: -23; LDHA block: -6; TRPML1 agonist: 92*

Results for O=C(CCC(=O)N1CCCC(Nc2ccccc2)C1)c1ccc(F)cc1 (stereo not drawn) ?
TRPML1 blocker: 2; TRPV1 PAM: -5; TRPV1 ag: 86*; LDHA block: 1; TRPML1 agonist: -1

Results for CC(=O)N1CCOc2ccc(S(=O)(=O)N3CCC(C)CC3)cc21 ?
TRPML1 blocker: -59*; TRPV1 PAM: 15; TRPV1 ag: -3; LDHA block: 0; TRPML1 agonist: 0

Results for O=C(Nc1ccc2c3c(cccc13)CC2)c1cccc(I)c1 ?
LDHA block: 3

What do the screens show for `O=C1CSC(=S)N1/N=C/c1cc(Br)c(O)c(Br)c1`?
TRPML1 blocker: -13; TRPV1 PAM: -11; TRPV1 ag: inconclusive; LDHA block: -19; TRPML1 agonist: 59*

What do the screens show for `CCCOc1ccc(C(=O)NNC(=S)NC(=O)c2cccs2)cc1`?
TRPML1 blocker: -7; TRPV1 PAM: 4; TRPV1 ag: 10; LDHA block: -8; TRPML1 agonist: 53*

Results for Cn1c(=O)c(NCCc2ccccc2)c2c3c(cccc31)C(=O)c1ccccc1-2 ?
TRPML1 blocker: -11; TRPV1 PAM: 23; TRPV1 ag: 92*; LDHA block: -4; TRPML1 agonist: 104*

How did COc1ccc2c(c1)CC/C(=C\c1ccccc1Br)C2=O do in these assays?
LDHA block: -1

How did NNS(=O)(=O)c1ccc2c(c1)Cc1cc(S(=O)(=O)NN)ccc1-2 do in these assays?
TRPML1 blocker: 23; TRPV1 PAM: -9; TRPV1 ag: 0; LDHA block: -35*; TRPML1 agonist: 2

What do the screens show for `COc1ccc2nc(NC(=O)c3ccc(F)cc3)sc2c1`?
TRPML1 blocker: 0; TRPV1 PAM: 2; TRPV1 ag: inconclusive; LDHA block: -2; TRPML1 agonist: 1

How did COC(=O)C(C)Oc1ccc2c(=O)c(-c3ccc(Cl)cc3)coc2c1 (stereo not drawn) do in these assays?
LDHA block: -5

How did O=C(NN1CCOCC1)c1ccn(COc2ccc(Br)cc2)n1 do in these assays?
LDHA block: -33*

What do the screens show for `COC(=O)c1c(C(=O)OC)c(-c2ccccc2)n2c1CS(=O)C2` (stereo not drawn)?
TRPML1 blocker: 34; TRPV1 PAM: 92*; TRPV1 ag: -7; LDHA block: -6; TRPML1 agonist: 1

How did Cc1ccccc1N(CC(=O)NC1CCCC1)C(=O)c1oc(C(C)(C)C)cc1C do in these assays?
TRPML1 blocker: -16; TRPV1 PAM: -23; TRPV1 ag: -4; LDHA block: -4; TRPML1 agonist: 70*

What do the screens show for `COc1ccc(Br)cc1CN1CCCCCCC1`?
TRPML1 blocker: -4; TRPV1 PAM: -12; TRPV1 ag: 3; LDHA block: -30*; TRPML1 agonist: 1
